For experiment [1], the target named is Voltage-gated inwardly rectifying potassium channel KCNH2 (Homo sapiens) (UniProt Q12809). The experiment in a line: qHTS Assay for Small Molecule Inhibitors of the Human hERG Channel Activity (AID 588834).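 Note: lower thallium flux fluorescence means stronger hERG block; nearly all actives have a fitted effect of over 50% in size.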 Note: potency is the fitted concentration of half-maximal effect. Put shortly:
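hERG-BacMam U2OS, 2000 cells/well; 0.7X FluxOR loading 1 hr RT dark; cpd ~10 min 37 °C; stim buffer; FDSS fluorescence 2 min @ 1 s; AC50 Hill fit.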
(qHTS replaces the single test concentration by a dilution series.)

A short description of experiment [2]: S16 Schwann cell viability assay (CellTiter-Glo assay) (AID 624031).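 Note: native untransfected S16 rat Schwann cells; cellular ATP luminescence as a viability measure; series mostly up to about 58 µM; nearly all actives have a fitted effect of over 70% in size.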 Put shortly:
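Parental S16 cells, 24 h compound, 37 °C. ATP-luminescence viability; DMSO = 0% activity, empty wells as reference; curves classified by fit quality and efficacy.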

Experiment [3] in a line: S16 Schwann cell PMP22 intronic element firefly luciferase assay (AID 624032). Note: series mostly up to about 58 µM; nearly all actives have a fitted effect of over 30% in size. In outline:
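Rat S16 Schwann cells stably carrying firefly luciferase driven by a PMP22 intronic element, in 10% FBS, treated 24 h at 37 C. ONE-Glo luminescence normalized to PTC124 control and DMSO (0%); curves classed by r2, magnitude and activity.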

Experiment [4] is described as follows: S16 Schwann cell PMP22 intronic element beta-lactamase assay (AID 624044; calls by dose curve; note: nearly all actives have a fitted effect of over 15% in size). In outline:
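Rat S16 Schwann cells with beta-Lac driven by a PMP22 intronic element, compound-treated 24 h at 37 °C. LiveBLAzer FRET B/G read: 460 nm normalized to potassium clavulanate vs DMSO; 535 nm FRET as viability; concentration-effect curves classified.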

Experiment [5] deals with Glutaminase kidney isoform, mitochondrial (Homo sapiens) (UniProt O94925). As to the kind of experiment: qHTS for Inhibitors of Glutaminase (GLS): LOPAC Validation (AID 624146).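 Note: glutamate product detected by oxidase and peroxidase coupled Amplex red fluorescence gain; series mostly up to about 46 µM; nearly all actives have a fitted effect of over 60% in size.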 In outline: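 Human kidney-isoform GLS in 45 mM KH2PO4 pH 8.2, 0.02% Tween-20, with compound, started with 1mM L-Glutamine (added stock). Glutamate oxidase/HRP/Amplex red coupled fluorescence read at start and after 30 min at RT.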
Sequence of Glutaminase kidney isoform, mitochondrial (Homo sapiens) (O94925 whole entry, looked up, canonical isoform): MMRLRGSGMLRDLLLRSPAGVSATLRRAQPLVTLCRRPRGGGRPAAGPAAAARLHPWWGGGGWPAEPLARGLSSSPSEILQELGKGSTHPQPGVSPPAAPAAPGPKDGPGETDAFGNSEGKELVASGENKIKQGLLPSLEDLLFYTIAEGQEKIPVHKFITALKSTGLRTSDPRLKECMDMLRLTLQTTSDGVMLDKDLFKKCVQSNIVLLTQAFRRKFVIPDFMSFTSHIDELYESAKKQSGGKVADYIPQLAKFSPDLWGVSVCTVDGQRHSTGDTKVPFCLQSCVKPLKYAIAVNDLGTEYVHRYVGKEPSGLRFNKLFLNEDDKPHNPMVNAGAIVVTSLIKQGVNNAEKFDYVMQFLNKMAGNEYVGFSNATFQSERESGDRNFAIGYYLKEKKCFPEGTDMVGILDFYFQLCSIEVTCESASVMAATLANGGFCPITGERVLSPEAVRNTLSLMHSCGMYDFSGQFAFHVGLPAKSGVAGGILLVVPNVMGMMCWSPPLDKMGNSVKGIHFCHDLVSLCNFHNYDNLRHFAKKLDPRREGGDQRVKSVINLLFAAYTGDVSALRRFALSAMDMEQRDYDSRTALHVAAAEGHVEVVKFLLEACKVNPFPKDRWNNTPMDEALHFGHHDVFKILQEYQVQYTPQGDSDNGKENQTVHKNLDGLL

Experiment [6] in a line: qHTS of Trypanosoma Brucei Inhibitors: LOPAC Validation (AID 624147). In outline: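 Readout: single end-point luminescence (Kinase-Glo Plus, 10 min). Reaction conditions were TbPYK/substrate plus 130 uM ADP, 45 min at RT, pH 7.2 TEA buffer. No-enzyme wells served as controls, and data were normalized before concentration-response fitting.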
Experiment [7] deals with Glucagon-like peptide 1 receptor (Homo sapiens) (UniProt P43220). As to the kind of experiment: qHTS of GLP-1 Receptor Agonists: LOPAC Validation (AID 624148).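 Note: higher luminescence signal means agonism.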 Put shortly:
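HEK293 cells stably co-expressing GLP-1R and a cAMP-responsive luciferase reporter, plated 12 hours before compound, then incubated 4-6 hr at 37 deg C. Luminescence read 12 min after detection reagent.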

The nature of experiment [8]: qHTS of Nrf2 Activators: LOPAC Validation (AID 624149). In outline:
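AREc32 cells carrying an ARE-driven firefly luciferase were grown overnight in OPTI-MEM with 5% FBS, then exposed to compounds for 24 hr at 37 deg C. Luciferase signal was read after 30 min with Steady-Glo at RT.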

For experiment [9], the target named is Luciferin 4-monooxygenase (Photinus pyralis) (UniProt P08659). As to the kind of experiment: Biochemical firefly luciferase enzyme assay for NPC (AID 624030).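 Note: purified P. pyralis luciferase at 10 nM with luciferin and ATP substrate; series mostly up to about 59 µM; nearly all actives have a fitted effect of over 70% in size.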 Put shortly:
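Purified P. pyralis luciferase at 10 nM in 50 mM Tris Acetate (final), luminescence read within 5 minutes of enzyme addition to compounds. Activity normalised to PTC124 versus DMSO; concentration-response curves classed by r2, magnitude and activity.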

Molecules are shown by their SMILES. Inconclusive results are not listed. A call without a number means that no potency is given here. Calls of active or inactive are those of the source. Unless noted, calls come from the whole dose curve; as a rule, active = well fitted curve in the direction sought with a large enough effect; inconclusive = small, poorly fitted or top-dose-only effect, or another doubt; inactive = no such curve, though single readings can be large; an effect the other way counts as inactive or inconclusive.

Sequence of Luciferin 4-monooxygenase (Photinus pyralis) (P08659 whole entry, looked up): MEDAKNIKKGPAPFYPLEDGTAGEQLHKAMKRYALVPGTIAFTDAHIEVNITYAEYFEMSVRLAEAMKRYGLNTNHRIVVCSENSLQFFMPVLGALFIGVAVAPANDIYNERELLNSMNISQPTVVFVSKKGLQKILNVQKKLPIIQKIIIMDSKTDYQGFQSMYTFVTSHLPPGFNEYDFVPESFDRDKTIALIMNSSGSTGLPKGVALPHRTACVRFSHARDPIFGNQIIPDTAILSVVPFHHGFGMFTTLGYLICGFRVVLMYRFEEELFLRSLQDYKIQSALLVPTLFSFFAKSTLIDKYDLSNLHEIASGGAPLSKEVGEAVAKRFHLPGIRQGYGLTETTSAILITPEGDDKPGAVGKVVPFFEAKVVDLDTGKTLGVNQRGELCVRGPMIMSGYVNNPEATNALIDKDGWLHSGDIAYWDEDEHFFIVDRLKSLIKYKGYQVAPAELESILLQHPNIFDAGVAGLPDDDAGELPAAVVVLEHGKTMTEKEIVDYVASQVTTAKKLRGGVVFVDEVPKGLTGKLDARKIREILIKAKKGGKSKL
Sequence of Glucagon-like peptide 1 receptor (Homo sapiens) (P43220 whole entry, looked up): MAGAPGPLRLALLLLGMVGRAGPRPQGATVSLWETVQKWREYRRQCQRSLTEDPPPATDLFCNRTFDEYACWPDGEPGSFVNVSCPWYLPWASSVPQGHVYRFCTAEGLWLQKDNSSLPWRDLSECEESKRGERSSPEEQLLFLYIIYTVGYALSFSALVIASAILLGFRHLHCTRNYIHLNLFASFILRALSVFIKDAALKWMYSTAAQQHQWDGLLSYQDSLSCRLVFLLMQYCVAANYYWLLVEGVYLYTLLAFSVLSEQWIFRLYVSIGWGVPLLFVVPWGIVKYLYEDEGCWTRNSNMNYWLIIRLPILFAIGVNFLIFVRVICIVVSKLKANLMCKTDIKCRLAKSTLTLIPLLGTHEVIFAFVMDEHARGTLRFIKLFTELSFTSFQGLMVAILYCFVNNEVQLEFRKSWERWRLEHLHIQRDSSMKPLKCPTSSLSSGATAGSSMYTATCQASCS
Sequence of Voltage-gated inwardly rectifying potassium channel KCNH2 (Homo sapiens) (Q12809 whole entry, looked up): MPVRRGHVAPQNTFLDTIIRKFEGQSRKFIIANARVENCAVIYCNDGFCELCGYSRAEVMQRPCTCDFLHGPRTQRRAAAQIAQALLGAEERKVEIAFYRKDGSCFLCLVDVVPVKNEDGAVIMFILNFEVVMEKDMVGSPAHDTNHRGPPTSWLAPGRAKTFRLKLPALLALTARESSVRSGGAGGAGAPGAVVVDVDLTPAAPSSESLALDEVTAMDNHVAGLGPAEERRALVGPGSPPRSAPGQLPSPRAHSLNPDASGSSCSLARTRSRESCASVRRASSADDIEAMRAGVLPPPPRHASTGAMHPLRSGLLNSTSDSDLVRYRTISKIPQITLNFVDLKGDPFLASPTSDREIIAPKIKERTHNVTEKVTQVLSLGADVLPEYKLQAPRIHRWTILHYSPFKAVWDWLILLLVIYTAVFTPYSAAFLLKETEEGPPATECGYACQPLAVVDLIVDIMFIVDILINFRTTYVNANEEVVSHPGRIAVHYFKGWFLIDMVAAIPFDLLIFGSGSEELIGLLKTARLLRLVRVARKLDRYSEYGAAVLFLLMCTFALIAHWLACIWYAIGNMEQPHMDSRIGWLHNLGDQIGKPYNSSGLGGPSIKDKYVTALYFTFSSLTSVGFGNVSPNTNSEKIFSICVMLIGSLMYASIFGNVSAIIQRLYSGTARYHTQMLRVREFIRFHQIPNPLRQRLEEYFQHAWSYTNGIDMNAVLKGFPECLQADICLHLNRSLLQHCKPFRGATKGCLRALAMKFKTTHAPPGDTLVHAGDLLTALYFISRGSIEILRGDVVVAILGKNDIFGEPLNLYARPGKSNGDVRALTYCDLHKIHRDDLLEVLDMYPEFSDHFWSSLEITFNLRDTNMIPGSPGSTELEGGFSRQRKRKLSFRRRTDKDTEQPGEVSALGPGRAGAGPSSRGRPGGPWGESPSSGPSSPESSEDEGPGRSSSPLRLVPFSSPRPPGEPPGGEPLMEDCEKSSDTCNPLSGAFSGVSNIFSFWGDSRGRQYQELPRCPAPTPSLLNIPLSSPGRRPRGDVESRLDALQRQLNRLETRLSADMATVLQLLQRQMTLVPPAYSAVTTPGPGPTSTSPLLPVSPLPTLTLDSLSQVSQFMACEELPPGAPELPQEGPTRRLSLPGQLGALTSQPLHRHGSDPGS

For the compound `c1ccc2c(c1)sc1ccccc12`, the Potency result in [1] and in experiment [3] was “inactive” each time. For the same compound, the compound was classed as inactive in experiment [2].
Regarding `COc1c2c(cc3c1OCO3)CCN(C)C2`, the Potency entry in [1] and in experiment [3] was “inactive” throughout. The call in [2] was inactive.
Consider `Nc1ccc([As](=O)(O)O)cc1`, for which the Potency entry in experiment [1] and in [3] was “inactive” throughout. Further, the compound was called inactive in [2] and in [4].
`Clc1cccc(SC2CCNCC2)n1`: the call in experiment [4] was inactive.
Take `Cn1c(=O)c2[nH]cnc2n(C)c1=O`: the Potency result in experiment [3] was “inactive”.
As for `CC(C)N(CCC(C(N)=O)(c1ccccc1)c1ccccn1)C(C)C` (centres undefined), the Potency result in [5] is “inactive”. The call in experiment [6], in experiment [7] and in [8] was inactive.
Consider `CN1C(=O)C(O)N=C(c2ccccc2)c2cc(Cl)ccc21` (centres undefined), for which the outcome in [2] and in [4] was inactive. Also, the Potency result in [3] is “inactive”.
`CN1CCC(O)(c2ccc(F)cc2)C(C(=O)c2ccc(F)cc2)C1` (centres undefined): the Potency in experiment [1] was 14.1 µM (active). Moreover, the Potency entry in experiment [3] was “inactive”. Moreover, the compound was classed as inactive in experiment [4].
As for `CC1(C)C(C=C(Cl)Cl)C1C(=O)OC(C#N)c1cccc(Oc2ccccc2)c1` (centres undefined), the Potency result in experiment [9] is “inactive”.
On to `COCCCOc1ccnc(CS(=O)c2nc3ccccc3[nH]2)c1C` (centres undefined), for which the Potency entry in experiment [3] was “inactive”.
With `C=CCc1ccc(O)c(OC)c1`, in experiment [3], the Potency entry is “inactive”.
`CCC1(c2ccc(N)cc2)CCC(=O)NC1=O` (centres undefined): the Potency entry in [1] and in experiment [5] was “inactive” in each case. For the same compound, the outcome in experiment [6], in [7] and in experiment [8] was inactive.
For `Cc1ncsc1CCCl`, the Potency entry in experiment [9], in experiment [3] and in experiment [5] was “inactive” throughout. Further, the result in [2], in experiment [6], in experiment [7] and in experiment [8] was inactive.
Take `COP(=S)(OC)Oc1ccc(SC)c(C)c1`: the outcome in experiment [2] and in experiment [4] was inactive.
On to `CC(NC(C)(C)C)C(=O)c1cccc(Cl)c1` (centres undefined), for which the Potency entry in experiment [5] was “inactive”. The result in [6], in [7] and in [8] was inactive.
For the compound `CN1C(=O)COc2c(C(=O)NC3CN4CCC3CC4)cc(Cl)cc21` (centres undefined), in experiment [2], the outcome was inactive. The Potency entry in experiment [3] was “inactive”.
With `O=C1Nc2ccc(Cl)cc2C(c2ccccc2Cl)=NC1O` (centres undefined), the Potency entry in [9] and in [3] was “inactive” throughout. Also, the compound was classed as inactive in experiment [4].
Regarding `COC(=O)C(Cl)C(=O)OC`, the Potency entry in [9] was “inactive”.
Take `COP(=S)(OC)Oc1cc(Cl)c(Cl)cc1Cl`: in [9], the Potency result is “inactive”.
Turning to `CCN(CC)C(=O)[C@@H]1C=C2c3cccc4[nH]cc(c34)C[C@H]2N(C)C1`, in experiment [9], the Potency result is “inactive”.
On to `O=C(O)CCCc1ccc(N(CCCl)CCCl)cc1`, for which the Potency result in experiment [1] and in experiment [5] was “inactive” in each case. For the same compound, the call in experiment [2], in experiment [6], in [7] and in [8] was inactive.
`O=C1c2ccccc2C(=O)C1C(=O)C(c1ccccc1)c1ccccc1`: the Potency entry in [1] and in [3] was “inactive” in each case. Besides, the outcome in experiment [4] was inactive.
Regarding `O=C(O[C@H]1CN2CCC1CC2)N1CCc2ccccc2[C@@H]1c1ccccc1`, the Potency result in [3] is “inactive”.
For the compound `CCN(CC)CCc1c[nH]c2ccccc12`, the Potency entry in experiment [9] is “inactive”.
Consider `O=C1Nc2ccc(Cl)cc2C(c2ccccc2)=NC1O` (centres undefined), for which the call in experiment [2] and in [4] was inactive. In experiment [3], the Potency result is “inactive”.
Consider `NC(=O)CC[C@@H]1NC(=O)[C@H](Cc2ccccc2)NC(=O)[C@H](Cc2ccc(O)cc2)NC(=O)[C@@H](N)CSSC[C@@H](C(=O)N2CCC[C@H]2C(=O)N[C@@H](CCCN=C(N)N)C(=O)NCC(N)=O)NC(=O)[C@H](CC(N)=O)NC1=O`, for which, in [3], the Potency result is “inactive”.
Take `Clc1ccc2c(c1)C(c1ccccc1)=NCc1nncn1-2`: the Potency entry in [1] and in experiment [3] was “inactive” in each case. Further, the result in experiment [4] was inactive.
For the compound `C[C@H](N)C(=O)c1ccccc1`, the Potency entry in experiment [9] is “inactive”.
The same measure, in the same setting: under `CCCN(CCC)C(=O)Cc1c(-c2ccc(Cl)cc2)nc2ccc(Cl)cn12` stands “inactive”.
In the case of `COc1ccc2c(c1OC)C(=O)O[C@H]2[C@@H]1c2cc3c(cc2CCN1C)OCO3`, the result in [2], in experiment [4], in experiment [6], in experiment [7] and in [8] was inactive. The Potency result in experiment [3] and in experiment [5] was “inactive” each time.
With `O=c1oc2ccccc2c(O)c1Cc1c(O)c2ccccc2oc1=O`, the Potency entry in experiment [9] and in experiment [3] was “inactive” each time. Also, the outcome in [2] was inactive.
Turning to `CN=C(NC#N)NCCSCc1nc[nH]c1C`, the Potency result in experiment [3] was “inactive”.
`C[C@]12CCC(=O)C=C1CC[C@@H]1[C@H]3CC[C@](C)(O)[C@@]3(C)CC[C@@H]12`: the Potency entry in [9] is “inactive”.
On to `CC(C)COC(=O)c1ccc(N)cc1`, for which the Potency entry in [3] is “inactive”.
With `C[C@]12CC[C@@H]3c4ccc(OC(=O)N(CCCl)CCCl)cc4CC[C@H]3[C@@H]1CC[C@@H]2OP(=O)(O)O`, the Potency result in [9] was “inactive”.
With `O=C(Nc1ccc(Br)cc1)c1cc(Br)cc(Br)c1O`, the Potency result in experiment [3] was “inactive”. In addition, the call in experiment [4] was inactive.
Turning to `CC(C)(C)c1ccc(O)cc1`, in experiment [2], the outcome was inactive. The Potency entry in experiment [3] was “inactive”.

The record behind these values is PubChem BioAssay (NCATS).
